EBNA-1 inhibitor = blocks EBNA-1 binding to DNA; EBNA-1 DNA binding, fluorescence polarization; inhibition, % at 14.8 µM; hit rate 0.34% among 300,000; in the data active = inhibition above about 28%
NALP3 yeast inh = NALP3 inhibition in yeast. Yeast reconstituted NLRP3/ASC/caspase-1, beta-gal luminescence, 24 h. inhibition, % at 10 µM. hit rate 0.39% among 330,000;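 active = inhibition of 50% or more; inactive = inhibition below 50%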;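 also: plate controls were induced DMSO wells for no effect and uninduced yeast grown without galactose for full effect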
dFosB act = activators of mouse delta FosB homodimer. AID 493131. hit rate 0.99% among 340,000. activation, % at 25 µM. P13346. purified delta FosB, TAMRA-CDK5 oligo fluorescence polarization; percent of positive-control signal above neutral wells;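 active = mean activation above about 17%, with every replicate also reaching it, limit read from the data, passing the limit was not always enough; inconclusive = only one of the two conditions met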
Target sequence (P13346 whole entry, looked up): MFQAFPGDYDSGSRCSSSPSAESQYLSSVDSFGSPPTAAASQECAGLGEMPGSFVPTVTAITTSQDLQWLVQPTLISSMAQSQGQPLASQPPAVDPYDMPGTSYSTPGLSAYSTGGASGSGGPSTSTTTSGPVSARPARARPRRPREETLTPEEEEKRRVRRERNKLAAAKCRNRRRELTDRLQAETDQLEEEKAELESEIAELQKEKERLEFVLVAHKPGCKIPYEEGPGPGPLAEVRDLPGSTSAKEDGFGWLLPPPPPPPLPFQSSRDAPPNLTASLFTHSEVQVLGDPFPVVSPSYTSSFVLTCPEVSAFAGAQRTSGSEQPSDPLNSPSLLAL
NALP1 inh = blocks the NALP1 inflammasome reconstituted in yeast; hit rate 0.61% among 280,000; S. cerevisiae NALP1/ASC/caspase-1 growth, X-gal OD620, 72 h; inhibition, % at 10 µM; AID 2071; in the data active = inhibition mostly above about 24%, no sharp cut-off; inactive = mostly below about 32%
ZTA counter = counter-screen for EBNA-1 inhibitors: inhibitors of Epstein-Barr virus ZTA. P03206. ZTA-DNA binding, fluorescence polarization. inhibition, % at 11 µM. hit rate 0.15% among 320,000; in the data active = inhibition above about 33%
PolyA inhibitor = inhibitors of polyadenylation in S. cerevisiae; activity score, % at 12 µM; AID 1875; hit rate 0.02% among 300,000; S. cerevisiae SKY197-pL101 polyadenylation reporter, beta-gal luminescence; efflux-impaired pdr1/pdr3 knockout yeast; score 100 = 6 SD above DMSO;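 active = lowest replicate activity score at least 50, where 100 means six control SD above control mean; inconclusive = lowest score under 50 but half or more replicates reach 50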;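 also: yeast exposed to compound for 9 h at 30 °C; higher score means more reporter readthrough which indicates perturbed polyadenylation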
* hit, by the source's call; ? = inconclusive; . = no result given. Only some compounds are listed: those with a hit (about 2.2% of all), similar ones and a draw of the others.

SMILES	EBNA-1 inhibitor	NALP3 yeast inh	dFosB act	NALP1 inh	ZTA counter	PolyA inhibitor
Cn1c(O)c(N=NC(=O)CNC(=O)/C=C/c2ccccc2)c2ccccc21	4	-3	-7	37*	-2	13
COc1ccc(CCC(=O)OCC(=O)NCc2ccccc2)cc1	.	8	-3	.	13	.
CCOC(=O)C1=C(C)Nc2nc3ccccc3n2C1c1ccc(O)cc1 (centres undefined)	-3	-4	0	-2	-1	4
CC(C)C(OC(=O)c1nsc(Cl)c1Cl)C(=O)NCC1CCCO1 (centres undefined)	1	23	-6	6	18	-9
CCN(CC)c1ccc(/C=N/Nc2nc3ccccc3[nH]2)cc1	.	.	39*	28	.	15
Cc1ccc(C(=O)CCC(=O)Nc2ccccc2F)cc1	.	24	10	5	.	21
CN(CCCS(=O)(=O)[O-])c1ccc(/C=C/c2ccc3ccccc3[n+]2C)cc1	.	2	2	14	.	11
Clc1ccc(Nc2ccc(NCc3ccccc3)nn2)cc1	-13	35	3	72*	-6	-12
O=C(CN(C(=O)CCC(=O)Nc1nccs1)c1cccc(C(F)(F)F)c1)NCC1CCCO1 (centres undefined)	6	11	-2	-4	-13	-6
Cc1ccc(NC(=O)c2cc(-c3ccc(F)cc3)on2)cc1C	2	10	-3	4	-4	9
O=C(NCc1ccco1)c1cccs1	5	8	0	29*	15	6
CCCc1cc(=O)oc2cc(OC(C)C(=O)NCC3CCC(C(=O)O)CC3)ccc12 (centres undefined)	-10	-8	4	17	4	-7
Cc1nn(-c2ccccc2)c(C)c1/C=N/Nc1nc2ccccc2[nH]1	-6	29	27*	3	-21	4
c1cc2c3c(cccc3c1)NC(c1ccc3c(c1)OCO3)N2	3	4	36*	32	-5	32
Cc1cc(C(=O)Nc2cccc(C(=O)O)c2)c(C)o1	-2	-2	-2	0	-4	-12
Cn1c(N)c(C(=O)CSc2nnc(NC3CCCCC3)s2)c(=O)n(C)c1=O	.	11	-4	.	.	.
CCC(=O)N1c2ccc(S(=O)(=O)N3CCN(C)CC3)cc2CC1C (centres undefined)	3	3	-3	34*	14	5
Cc1ccc(S(=O)(=O)N2CCN(c3nc(C(C)C)c4c(c3C#N)CC(C)(C)OC4)CC2)cc1	88*	6	-1	15	70*	7
Cc1ccc(CSCCNC(=O)CSCc2ccc([N+](=O)[O-])cc2)cc1	-3	31	-13	48*	3	-9
CCN(CC)CCOC(=O)c1ccc(N/C=C(/C#N)c2nc(-c3ccc4c(c3)OCO4)cs2)cc1	-15	16	93*	.	16	1
O=C(Nc1ccc(Cl)cc1)c1ccc(OCC2CCCO2)cc1 (centres undefined)	-5	29	2	35*	2	-5
CCCCCCOc1ccc(/C(C)=N/NC2=NCCN2)cc1	-2	29	-2	88*	-2	2
COC(=O)c1ccc(N)cc1O	-9	6	-8	6	-5	10
CCc1ccc(C2NC(C(=O)O)CS2)cc1 (centres undefined)	.	.	.	50*	.	.
CC1C(=O)C(C)C(c2cc(Cl)ccc2O)NC1c1cc(Cl)ccc1O (centres undefined)	-3	9	20*	10	-16	-1
SMILES	EBNA-1 inhibitor	NALP3 yeast inh	dFosB act	NALP1 inh	ZTA counter	PolyA inhibitor
COc1ccc2[nH]c3c(c2c1)CCN1C(=O)N([C@@H](C)C(=O)NC2CCCCC2C)C(=O)[C@]31C (some centres undefined)	-6	14	-12	15	-6	25
O=C(Nc1ccccc1O)c1cccc(S(=O)(=O)N2CCOCC2)c1	-13	3	-9	29*	-1	-8
COc1ccc(CCNC(=O)CN(Cc2ccc(Cl)cc2)S(C)(=O)=O)cc1OC	8	1	-7	28*	-3	-2
CC1(C)N=C(C(=O)c2ccccc2)N(O)C1(C)O (centres undefined)	-8	11	-3	33*	-21	-10
CNc1cncc(C(=O)O)c1	42*	10	7	0	-19	6
O=C(CNC(=O)c1ccc2c(c1)OCCO2)N=Nc1c(O)[nH]c2ccccc12	4	-6	24*	-9	-19	20
Cc1ccc(S(=O)(=O)Nc2cc(C)c(O)c(Sc3n[nH]c(C)n3)c2)cc1	-4	13	-3	5	13	4
COc1cccc(/C=N/NC(=O)Cn2cnc3c2c(=O)n(C)c(=O)n3C)c1	-5	20	.	-20	3	13
CCn1c(-c2csc3c2CCCC3)n[nH]c1=S	12	29	-8	24	2	-8
Cc1cc(NC(=O)c2cc(-c3ccccn3)nc3ccc(Br)cc23)no1	9	20	58*	3	12	21
COc1ccc(NC(=O)c2cc(-c3ccc(C)c(C)c3O)n[nH]2)cc1Cl	-2	7	13	12	10	-14
CCS(=O)(=O)N1CCN(S(=O)(=O)c2ccc3ccccc3c2)CC1	2	27	-5	-8	-4	2
O=C(c1ccc([N+](=O)[O-])cc1)N(Cc1ccc(Br)cc1)N1C(=O)CCCC1=O	1	6	-11	34*	6	-4
Cc1ccc(NC(=O)Nc2cccnc2)cc1Cl	.	.	-1	8	.	0
O=C(CN1C(=O)/C(=C/c2ccc(F)cc2)SC1=S)NC1C=CS(=O)(=O)C1 (centres undefined)	-1	6	26*	19	0	13
c1ccc(COc2ccc(OCCCCN3CCCC3)cc2)cc1	-3	17	-7	45	2	-15
O=C(N/N=C/c1cccc(F)c1)c1c(O)c2ccccc2[nH]c1=O	-6	.	2	47	5	?
O=C(CCCN1C(=O)/C(=C\c2cccs2)SC1=S)Nc1cc([N+](=O)[O-])ccc1O	-1	24	26*	0	-17	4
CC[n+]1c(/C=C/Nc2ccccc2)sc2ccccc21	-11	-1	-1	7	-13	-1
CCN(CC(=O)Nc1ccccc1OC)Cc1csc(CC(=O)Nc2ccc(C)cc2)n1	.	16	-5	.	.	.
CCN1CCN(c2ccc(S(=O)(=O)N3CCCCC3)cc2NC(=O)/C=C/c2ccc([N+](=O)[O-])cc2)CC1	-7	11	52*	.	9	2
NCCS	8	45	-2	47*	-2	5
CC1CCCN(CCOCCOc2ccc(Br)cc2Cl)C1 (centres undefined)	-2	35	11	48*	-10	-40
